Source: ChEMBL document CHEMBL3988442, “University of Dundee, Small-Polar-MMV Screening Library” (2021)
For some of these results: Entries with a potency or affinity are not part of this list.

How the values were obtained:
Set-up in all cases: scale not given: direction of the effect not stated beside the values
[1] = biological target: Protein translocase subunit SecA (Escherichia coli (strain K12)) (UniProt P10408); assay: Assay to Identify E. coli SecA ATPase Inhibitors; type: functional; conditions: 30 µM
Protein translocase subunit SecA (Escherichia coli (strain K12)), sequence (P10408 whole entry): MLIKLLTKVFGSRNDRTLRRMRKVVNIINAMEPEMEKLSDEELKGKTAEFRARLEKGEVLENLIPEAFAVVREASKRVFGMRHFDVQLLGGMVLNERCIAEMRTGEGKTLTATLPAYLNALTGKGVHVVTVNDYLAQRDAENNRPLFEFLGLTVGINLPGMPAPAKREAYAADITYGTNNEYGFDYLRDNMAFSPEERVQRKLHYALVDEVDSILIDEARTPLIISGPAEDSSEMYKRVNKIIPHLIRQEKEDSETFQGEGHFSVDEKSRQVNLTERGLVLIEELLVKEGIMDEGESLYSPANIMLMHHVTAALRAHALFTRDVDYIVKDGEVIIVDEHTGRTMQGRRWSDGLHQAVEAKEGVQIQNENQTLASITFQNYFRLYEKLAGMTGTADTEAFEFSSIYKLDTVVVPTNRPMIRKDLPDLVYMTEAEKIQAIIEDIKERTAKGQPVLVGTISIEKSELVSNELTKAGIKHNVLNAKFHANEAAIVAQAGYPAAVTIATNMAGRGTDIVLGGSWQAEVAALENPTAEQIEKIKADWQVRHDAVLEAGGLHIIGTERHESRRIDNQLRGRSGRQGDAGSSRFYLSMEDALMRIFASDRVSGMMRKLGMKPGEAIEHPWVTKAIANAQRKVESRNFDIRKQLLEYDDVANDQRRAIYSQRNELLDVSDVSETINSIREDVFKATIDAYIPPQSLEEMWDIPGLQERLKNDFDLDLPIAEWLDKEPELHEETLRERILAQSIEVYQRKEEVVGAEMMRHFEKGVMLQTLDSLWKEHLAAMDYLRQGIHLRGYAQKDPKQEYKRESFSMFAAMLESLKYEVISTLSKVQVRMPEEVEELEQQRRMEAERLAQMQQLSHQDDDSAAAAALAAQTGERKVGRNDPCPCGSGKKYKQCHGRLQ

[2] = biological target: T1, Ubiquitin-activating enzyme e1, putative (Leishmania donovani (strain BPK282A1)) (UniProt E9BSI1); assay: Leishmania donovani Ubiquitin Activating Enzyme (LdE1); type: functional; conditions: 30 µM
T1 sequence (whole entry): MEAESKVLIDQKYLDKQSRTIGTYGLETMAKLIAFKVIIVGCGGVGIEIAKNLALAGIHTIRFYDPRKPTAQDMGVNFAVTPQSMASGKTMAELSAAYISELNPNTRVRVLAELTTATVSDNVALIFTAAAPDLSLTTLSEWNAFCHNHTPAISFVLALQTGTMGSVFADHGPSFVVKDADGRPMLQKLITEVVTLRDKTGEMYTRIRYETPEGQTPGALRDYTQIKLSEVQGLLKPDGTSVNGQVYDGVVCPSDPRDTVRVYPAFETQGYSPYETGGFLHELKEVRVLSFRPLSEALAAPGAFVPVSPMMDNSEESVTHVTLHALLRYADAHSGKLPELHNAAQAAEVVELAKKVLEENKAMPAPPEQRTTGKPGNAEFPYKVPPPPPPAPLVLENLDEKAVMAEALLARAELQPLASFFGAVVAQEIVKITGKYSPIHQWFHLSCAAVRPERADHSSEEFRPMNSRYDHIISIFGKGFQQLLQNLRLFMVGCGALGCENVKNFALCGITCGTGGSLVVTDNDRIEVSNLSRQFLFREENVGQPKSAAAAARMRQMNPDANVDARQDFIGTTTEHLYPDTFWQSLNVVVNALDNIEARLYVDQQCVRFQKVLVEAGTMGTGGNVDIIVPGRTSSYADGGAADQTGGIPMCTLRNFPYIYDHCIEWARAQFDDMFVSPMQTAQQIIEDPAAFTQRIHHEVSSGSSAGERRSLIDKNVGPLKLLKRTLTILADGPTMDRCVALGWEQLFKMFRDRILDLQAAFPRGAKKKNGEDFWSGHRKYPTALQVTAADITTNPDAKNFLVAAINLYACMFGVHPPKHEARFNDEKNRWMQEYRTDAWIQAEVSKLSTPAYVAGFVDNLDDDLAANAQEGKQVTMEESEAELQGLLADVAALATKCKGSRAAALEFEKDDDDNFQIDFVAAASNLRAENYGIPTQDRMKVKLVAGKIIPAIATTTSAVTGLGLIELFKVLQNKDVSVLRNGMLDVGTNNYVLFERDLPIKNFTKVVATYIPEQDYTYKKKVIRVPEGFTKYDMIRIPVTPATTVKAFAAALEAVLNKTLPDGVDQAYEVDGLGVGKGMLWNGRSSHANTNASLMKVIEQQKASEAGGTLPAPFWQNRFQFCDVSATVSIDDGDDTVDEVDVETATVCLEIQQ

[3] = biological target: AMP-activated protein kinase, AMPK (Homo sapiens) (UniProt P54646+O43741+P54619+Q9UGJ0+Q9Y478+Q13131+Q9UGI9); assay: AMP-dependent Kinase enzyme assay. An in vitro enzyme assay that detects ADP turnover that is directly proportional to AMPK activity. This uses naive AMPK that is activated during the assay with MK-8722; type: functional; conditions: 30 µM
[4] = biological target: Sialic acid-binding Ig-like lectin 9 (Homo sapiens) (UniProt Q9Y336); assay: Hs-Siglec9 ALPHAscreen SOP 20170721; conditions: 10 µM
Sialic acid-binding Ig-like lectin 9 (Homo sapiens), sequence (Q9Y336 whole entry): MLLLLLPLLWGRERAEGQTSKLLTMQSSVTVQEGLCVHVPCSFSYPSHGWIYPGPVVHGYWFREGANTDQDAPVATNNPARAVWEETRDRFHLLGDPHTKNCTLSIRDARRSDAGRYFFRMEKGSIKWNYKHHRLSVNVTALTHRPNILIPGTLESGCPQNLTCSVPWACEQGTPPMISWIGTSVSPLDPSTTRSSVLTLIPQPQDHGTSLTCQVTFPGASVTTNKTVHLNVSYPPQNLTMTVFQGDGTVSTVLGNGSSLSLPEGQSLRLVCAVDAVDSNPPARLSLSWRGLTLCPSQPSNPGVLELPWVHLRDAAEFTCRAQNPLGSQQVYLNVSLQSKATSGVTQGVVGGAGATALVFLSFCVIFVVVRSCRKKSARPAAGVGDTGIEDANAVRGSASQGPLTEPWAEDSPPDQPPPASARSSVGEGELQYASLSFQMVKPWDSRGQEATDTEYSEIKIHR

Trypanosoma cruzi = assay: Trypanosoma cruzi phosphomannomutase and mannose-1-phosphate guanylyltransferase assay; type: functional; conditions: 10 µM
[5] = biological target: T2, Arginase-2, mitochondrial (Homo sapiens) (UniProt P78540); assay: in vitro enzyme assay to detect the production of urea directly proportional to the activity of Arginase II; type: functional; conditions: 33.3 µM; also: in the data most compounds retested in dose-response had high values
T2 sequence (whole entry): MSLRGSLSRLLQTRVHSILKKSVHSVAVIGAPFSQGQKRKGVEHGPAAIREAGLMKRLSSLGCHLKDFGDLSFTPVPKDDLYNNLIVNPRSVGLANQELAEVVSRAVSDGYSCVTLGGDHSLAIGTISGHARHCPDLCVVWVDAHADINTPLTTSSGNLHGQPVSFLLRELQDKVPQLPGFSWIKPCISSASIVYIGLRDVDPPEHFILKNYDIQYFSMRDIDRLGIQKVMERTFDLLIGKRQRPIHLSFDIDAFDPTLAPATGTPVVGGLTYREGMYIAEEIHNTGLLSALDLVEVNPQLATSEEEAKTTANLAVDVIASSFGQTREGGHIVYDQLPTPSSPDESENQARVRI

[6] = biological target: T3, Proteasome subunit beta (Trypanosoma cruzi) (UniProt O96673); assay: Trypanosoma cruzi proteasome chymotrypsin-like activity (TcProtChymo) assay.; also: in the data most compounds retested in dose-response had high values; type: functional; conditions: 9.37 µM
T3 sequence (whole entry): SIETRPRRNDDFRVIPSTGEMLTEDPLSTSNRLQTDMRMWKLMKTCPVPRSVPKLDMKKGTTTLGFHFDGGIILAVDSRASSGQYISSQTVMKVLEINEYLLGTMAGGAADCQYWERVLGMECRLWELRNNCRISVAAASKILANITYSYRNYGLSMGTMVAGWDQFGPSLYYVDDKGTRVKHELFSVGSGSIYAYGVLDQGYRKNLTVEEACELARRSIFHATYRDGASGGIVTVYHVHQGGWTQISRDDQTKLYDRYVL

Homo sapiens = organism: Homo sapiens; assay: To identify inhibition of the IFN signalling (Jak-Stat) pathway via expression of an eGFP reporter gene under the control of an IFN-stimulated response element (ISRE) containing MxA promoter.; type: functional; conditions: 30 µM
[7] = biological target: T4, Tyrosyl-tRNA synthetase, putative (Trypanosoma cruzi (strain CL Brener)) (UniProt Q4DSP6); assay: Trypanosoma cruzi tyrosyl tRNA synthetase (TcYRS) _High Tyrosine SOP; type: functional; conditions: 30 µM; also: in the data most compounds retested in dose-response had high values
T4 sequence (whole entry): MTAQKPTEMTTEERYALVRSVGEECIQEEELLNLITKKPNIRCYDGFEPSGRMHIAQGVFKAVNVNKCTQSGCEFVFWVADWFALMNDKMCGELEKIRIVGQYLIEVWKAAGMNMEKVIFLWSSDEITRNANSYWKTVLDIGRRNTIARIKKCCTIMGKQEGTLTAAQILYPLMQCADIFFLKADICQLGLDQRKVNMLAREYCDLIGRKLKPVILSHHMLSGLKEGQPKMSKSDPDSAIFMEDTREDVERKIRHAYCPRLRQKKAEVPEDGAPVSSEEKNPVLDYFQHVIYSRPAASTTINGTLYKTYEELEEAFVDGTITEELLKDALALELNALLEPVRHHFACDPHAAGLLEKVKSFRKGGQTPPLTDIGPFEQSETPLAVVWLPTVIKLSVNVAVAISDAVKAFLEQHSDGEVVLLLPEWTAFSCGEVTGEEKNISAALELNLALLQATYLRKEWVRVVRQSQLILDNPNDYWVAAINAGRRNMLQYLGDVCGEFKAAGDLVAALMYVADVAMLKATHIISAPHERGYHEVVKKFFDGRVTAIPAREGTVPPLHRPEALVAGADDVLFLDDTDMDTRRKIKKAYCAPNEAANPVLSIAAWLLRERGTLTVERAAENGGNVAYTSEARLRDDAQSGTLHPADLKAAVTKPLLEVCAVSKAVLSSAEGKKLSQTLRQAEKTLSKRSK

[8] = biological target: T4, Tyrosyl-tRNA synthetase, putative (Trypanosoma cruzi (strain CL Brener)); assay: Trypanosoma cruzi tyrosyl tRNA synthetase (TcYRS) SOP; type: functional; conditions: 30 µM
[9] = biological target: Chromo domain-containing protein 1 (Saccharomyces cerevisiae (strain ATCC 204508 / S288c) (Baker's yeast)) (UniProt P32657); assay: ScCHD-1 Enzyme Inhibition Assay; type: functional; conditions: 30 µM; also: in the data most compounds retested in dose-response had high values
Chromo domain-containing protein 1 (Saccharomyces cerevisiae (strain ATCC 204508 / S288c) (Baker's yeast)), sequence (P32657 whole entry, the tested form may be a part): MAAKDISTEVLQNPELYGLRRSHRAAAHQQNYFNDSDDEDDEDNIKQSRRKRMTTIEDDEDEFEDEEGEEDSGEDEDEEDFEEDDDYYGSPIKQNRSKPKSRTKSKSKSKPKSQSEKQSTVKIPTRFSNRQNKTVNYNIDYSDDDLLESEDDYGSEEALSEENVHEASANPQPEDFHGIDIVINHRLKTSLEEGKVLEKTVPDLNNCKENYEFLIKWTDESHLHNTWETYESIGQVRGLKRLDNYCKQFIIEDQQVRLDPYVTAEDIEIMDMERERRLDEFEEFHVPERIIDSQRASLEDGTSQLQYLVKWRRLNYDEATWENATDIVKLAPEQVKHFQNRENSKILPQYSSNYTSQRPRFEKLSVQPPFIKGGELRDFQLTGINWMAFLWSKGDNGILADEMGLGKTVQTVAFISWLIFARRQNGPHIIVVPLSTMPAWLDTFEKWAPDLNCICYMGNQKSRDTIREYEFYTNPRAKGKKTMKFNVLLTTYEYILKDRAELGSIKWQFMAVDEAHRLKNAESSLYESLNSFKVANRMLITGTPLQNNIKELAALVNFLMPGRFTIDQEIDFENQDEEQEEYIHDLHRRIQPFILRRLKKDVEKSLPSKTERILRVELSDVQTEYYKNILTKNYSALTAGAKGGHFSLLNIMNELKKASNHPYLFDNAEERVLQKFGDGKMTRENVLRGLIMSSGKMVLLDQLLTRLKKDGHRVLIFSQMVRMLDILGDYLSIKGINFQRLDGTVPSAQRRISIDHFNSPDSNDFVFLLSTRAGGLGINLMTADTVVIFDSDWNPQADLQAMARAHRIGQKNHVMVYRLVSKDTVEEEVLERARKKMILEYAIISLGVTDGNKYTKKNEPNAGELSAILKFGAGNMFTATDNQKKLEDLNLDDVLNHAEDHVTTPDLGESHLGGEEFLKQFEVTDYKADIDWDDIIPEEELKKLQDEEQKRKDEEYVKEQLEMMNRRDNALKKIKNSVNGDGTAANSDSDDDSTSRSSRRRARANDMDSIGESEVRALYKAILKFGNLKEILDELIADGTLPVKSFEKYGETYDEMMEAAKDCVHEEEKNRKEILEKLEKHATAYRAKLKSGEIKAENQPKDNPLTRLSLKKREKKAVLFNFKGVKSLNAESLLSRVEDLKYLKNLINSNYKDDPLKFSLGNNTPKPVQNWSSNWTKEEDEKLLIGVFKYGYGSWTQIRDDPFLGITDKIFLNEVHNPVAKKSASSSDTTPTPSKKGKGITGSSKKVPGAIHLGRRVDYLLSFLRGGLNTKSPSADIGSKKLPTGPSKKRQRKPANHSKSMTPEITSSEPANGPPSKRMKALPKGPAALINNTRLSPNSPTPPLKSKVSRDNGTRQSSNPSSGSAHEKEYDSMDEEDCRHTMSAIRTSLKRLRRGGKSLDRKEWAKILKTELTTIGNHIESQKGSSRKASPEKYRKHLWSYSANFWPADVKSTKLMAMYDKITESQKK

| SMILES | Percent Effect [1] [%] | Percent Effect [2] [%] | Percent Effect [3] [%] | Percent Effect [4] [%] | Percent Effect (Trypanosoma cruzi) [%] | Percent Effect [5] [%] | Percent Effect [6] [%] | Percent Effect (Homo sapiens) [%] | Percent Effect [7] [%] | Percent Effect [8] [%] | Percent Effect [9] [%] |
| --- | --- | --- | --- | --- | --- | --- | --- | --- | --- | --- | --- |
| CN(C)C(=O)CN(C)C(=O)c1cnc(Cc2ccc(F)cc2)s1 | -5.52 | 0 | -1.38 | -1.9 | -1.07 | 3.12 | 17.8 | -4.01 | 0.546 | 8.64 | -7.08 |
| CC(O)CN1CCN(C(=O)c2ccc(N(C)C)nc2)CC1 (stereo unspecified) | -1.4 | 33.8 | -9.23 | 0.151 | 4.68 | 0 | 11 | 8.66 | 7.77 | 9.76 | -4.89 |
| CSc1nccn1-c1cccc(C(=O)NCC2CC2)c1 | -4.93 | 7.89 | 0.0421 | 2.24 | 6.82 | -1.44 | 3.13 | 2.37 | 5.42 | 13.6 | 2.32 |
| CSc1ccc(CNC(c2ccccc2)c2nccn2C)cc1 (stereo unspecified) | -5.49 | 21.6 | -4 | 8.74 | 7.71 | -2.77 | 11.1 | 24.1 | 10.9 | 30.5 | -6.68 |
| Cn1cc(C(=O)NCc2cn3c(n2)CN(Cc2ccccn2)CC3)cn1 | -7.16 | 2.7 | 4.33 | -3.43 | 2.73 | 2.08 | -0.254 | -6.36 | 6.93 | 8.54 | -1.37 |
| CCOCCOC(C)C(=O)NCc1cn2cc(Br)ccc2n1 (stereo unspecified) | -0.315 | 0 | 8.27 | 0.478 | 1.27 | 1.18 | 9.68 | -18 | 5.32 | 10.4 | -1.5 |
| COc1ccc(C(=O)NS(=O)(=O)c2cncc(Br)c2)cc1OC | -6.13 | -5.41 | -4.05 | 9.13 | -2.51 | 0 | 2.07 | 24.4 | 2.65 | 0 | -1.34 |
| O=C(Cc1ccsc1)N1CCC(n2nc(-c3ccco3)ccc2=O)CC1 | -7.59 | 6.76 | 16.2 | 33.6 | -2.17 | -4.41 | 13.9 | -0.185 | 9.68 | 6.49 | -13.4 |
| O=C1[C@H]2CC[C@H](CN(S(=O)(=O)c3ccccc3)C2)N1Cc1cscn1 | -9.05 | 5.48 | 3.4 | -0.832 | -1.59 | -2.4 | -4.02 | 27.2 | -1.04 | -1.24 | 2.37 |
| Cn1nc(C(=O)NCc2ccccn2)c2c1CCS(=O)(=O)C2 | -2.26 | 6.67 | 15 | 1.25 | -6.48 | -11.1 | 16.3 | 11.6 | 6.35 | 12.8 | -9.63 |
| COc1cccc(CNC(=O)CN2CCCCC2Cn2cccn2)c1 (stereo unspecified) | -3.05 | 5.2 | 2.66 | 13 | 4.6 | -0.21 | 2.83 | -17 | 3.81 | 11.8 | -17.2 |
